TDP1 cell noCPT = qHTS for Inhibitors of human tyrosyl-DNA phosphodiesterase 1 (TDP1): qHTS in cells in absence of CPT; DT40 Tdp1-/- hTDP1 cells, no CPT, ATP luminescence, 48 h; Potency, µM (top dose mostly 46.2 µM), actives largely listed as inhibitors; 15% of 420,000 active; further: nearly all actives have a fitted effect of over 55% in size
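Camptothecin absent (DMSO only). Human TDP1-complemented DT40 knockout cells, 400 cells/well, 37 °C for minimum 48 hr; ATP measured via CellTiter-Glo, 30 min dark incubation, luminescence.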
HT1080 IDH1KD tx = kills HT-1080 cells with IDH1 knockdown | HT-1080 IDH1 knockdown viability, ATP luminescence, 48 h | Potency, µM (titrated, usually from 46.1 µM), hits mostly cytotoxic | 2% of 360,000 active | AID 686971
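Luminescent ATP read-out (CellTiter-Glo, 10 min at room temperature) after 48 h compound exposure at 37 °C gave viability of IDH1-knockdown HT-1080 cells. Activity was normalised to DMSO and cell-free wells, then fitted as concentration-response curves.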
TDP1 cell CPT = growth inhibition of DT40 Tdp1-/-;hTDP1 cells with camptothecin (screen for TDP1 inhibitors). chicken DT40 Tdp1-/-;hTDP1 cells + 20 nM CPT, ATP luminescence, 48 h. AID 686979. 12% of 420,000 active. Potency, µM (top dose mostly 46.2 µM), most hits filed as inhibitors; further: nearly all actives have a fitted effect of over 55% in size
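Chicken DT40 Tdp1-/- cells complemented with human TDP1, 400 cells/well, exposed to compounds plus 20 nM camptothecin for at least 48 h at 37 C; viability read as ATP content by CellTiter-Glo luminescence.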
KB-3-1 cytotox = KB-3-1 parental cell cytotoxicity; KB-3-1 viability, CellTiter-Glo ATP luminescence, 72 h; Potency, µM (series often up to 46.1 µM), hits mostly cytotoxic; 1.4% of 400,000 active; further: nearly all actives have a fitted effect of over 60% in size
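KB-3-1 cells, DMEM (no phenol red) + 10% FBS; compound by pin transfer, 72 h, 37 °C. Readout: CellTiter-Glo luminescence after 10 min. Data normalized, curve-fitted.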
KB-V1 MDR tox = KB-V1 MDR subline cytotoxicity | 3.4% of 400,000 active | Potency, µM (series often up to 46.1 µM), usual class: cytotoxic | AID 1347076 | KB-V1 MDR cells viability, CellTiter-Glo, 72 h; further: nearly all actives have a fitted effect of over 60% in size
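Potencies derive from concentration-effect curves fitted to normalized luminescence (CellTiter-Glo) of KB-V1 cells treated for 72 h at 37 degrees C in phenol-red-free DMEM containing 10% FBS.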
HT1080-NT tox = kills 2HG-producing HT-1080-NT fibrosarcoma cells; HT-1080-NT fibrosarcoma viability, CellTiter-Glo ATP luminescence, 48 h; Potency, µM (titrated, usually from 46.1 µM), actives largely listed as cytotoxic; 1.6% of 360,000 active; AID 686970;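 further: NT is the 2HG producing partner of a matched IDH1 knockdown line; nearly all actives have a fitted effect of over 55% in size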
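Viability of the 2HG-overproducing fibrosarcoma line after 48 hours of compound exposure at 37 degrees C was determined by luminescence with CellTiter-Glo, and concentration-effect curves were then fitted and categorized.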
Numbers stand for hits; . = inactive; ? = inconclusive; / = not tested or not shown; ! = not active in a repeat; [ ] = another dose, or the depositor's remark. The list is not random: actives were taken first. Their share in the collection is about 19%. The call rests on the fitted dose curve; in most records, active means well fitted curve in the direction sought with a large enough effect; inconclusive means small, poorly fitted or top-dose-only effect, or another doubt; inactive means no such curve, though single readings can be large; an effect the other way counts as inactive or inconclusive.

SMILES	TDP1 cell noCPT	HT1080 IDH1KD tx	TDP1 cell CPT	KB-3-1 cytotox	KB-V1 MDR tox	HT1080-NT tox
COc1ccccc1N1CCN(C(=O)c2cc(N3C(=O)C4C5CCC(C5)C4C3=O)ccc2Cl)CC1 (configuration not stated)	?	.	?	.	4.11µM	.
Cc1ccccc1[C@H](NC1c2ccccc2C=Cc2ccccc21)P(=O)(c1ccccc1)c1ccccc1	?	13µM	?	?	?	15µM
CC(/C=C1\SC(=S)N(CC(=O)N2CCN(c3ccccc3)CC2)C1=O)=C\c1ccccc1	21µM	.	21µM	.	.	.
COc1cccc(-c2nc(SCC(=O)Nc3ccc4c(c3)OCCO4)c(-c3ccc(C)cc3)[nH]2)c1	23µM	/	?	21µM	?	/
Cc1ccccc1-c1nnc(CN2CCN(c3cccc(C)c3C)CC2)o1	.	/	.	.	.	/
Cc1csc(NC(=O)CSc2nnc3c4ccccc4nc(C(C)(C)C)n23)n1	5.8µM	6.31µM	4.61µM	?	?	5.01µM
O=C(c1oc2ccccc2c1N1CCCCC1)N1CCCCC1	?	.	.	.	15µM	.
CCCC1S/C(=N/N=C/c2ccc(C)cc2)N(Cc2ccc(OC)cc2)C1=O (configuration not stated)	.	.	.	?	13µM	.
Cc1noc(C)c1COc1ccc(C(=O)N2CCCC(C(N)=O)C2)cc1 (configuration not stated)	.	.	.	.	?	.
COc1ccccc1CNC(=O)COc1ccc(S(=O)(=O)N2CCCC2)cc1	?	.	?	.	.	.
O=C(CSc1nnc2ccc(-c3ccc(F)cc3)nn12)N1CCOCC1	.	.	.	.	.	.
COc1ccc(C)cc1NC(=O)n1ncc2cc(Cl)ccc21	.	.	.	.	.	.
O=C1N[C@@H](Cc2c[nH]c3ccccc23)C(=O)N[C@H]1Cc1ccccc1	.	.	.	.	.	.
CCOC(=O)c1oc2c(c1C)-c1nn(Cc3cccc(Cl)c3)cc1CC2	.	/	?	/	/	/
O=C(O)CCC(=O)N1N=C(c2c(-c3ccccc3)c3cc(Cl)ccc3[nH]c2=O)CC1c1ccco1 (configuration not stated)	.	.	.	.	.	.
CCCCN(C(=O)c1cc(-c2ccco2)nc2ccccc12)c1c(N)n(CCC)c(=O)[nH]c1=O	.	.	.	.	.	.
CCn1c(CNC(=O)c2ccccc2Br)nnc1SCC(=O)NC1=NCCS1	?	.	.	.	.	.
Nc1ncnc(N)c1N=Nc1ccccc1	3.3µM	12µM	23µM	?	.	?
Cc1ccc(CN2CCOc3ccc(C(C)(O)COc4ccccc4)cc3C2)o1 (configuration not stated)	.	/	.[9.04 µM]	/	/	/
COc1ncc(-c2ccc(N3C(c4ccsc4)=Cc4ccc(F)cc4C3CC(=O)c3ccco3)cc2)cn1 (configuration not stated)	?	.	?	.	.	.
Cc1ccc2c(c1)C(=O)C(=O)N2Cc1ccc(C(F)(F)F)cc1	1.03µM	.	0.92µM	?	?	.
CCC(=O)Nc1ccc(Cl)c(NC(=O)C(C)C)c1	.	.	.	.	.	.
CCCC(=O)Nc1ccc2nc(SCC(=O)Nc3ccc(N4CCOCC4)c(Cl)c3)sc2c1	16µM	?	.	?	?	?
CNS(=O)(=O)c1cccc(C(=O)OCC(=O)/C=C2/N(C)c3ccccc3C2(C)C)c1	18µM	.	21µM	.	.	.
O=C(N/N=C/c1cc(Br)ccc1OC(=O)c1ccc(Br)cc1)c1ccncc1	6.5µM	?	4.6µM	?	.	21µM
SMILES	TDP1 cell noCPT	HT1080 IDH1KD tx	TDP1 cell CPT	KB-3-1 cytotox	KB-V1 MDR tox	HT1080-NT tox
O=C(NN1C(=O)/C(=C/c2ccc(O)cc2)SC1=S)c1ccccc1O	?	.	.	.	.	.
O=C1NN(c2ccccc2)C(=O)/C1=C\c1coc2ccc(O)cc2c1=O	20.6µM	?	16.4µM	.	.	.
CN(C)S(=O)(=O)c1cccc(NC(=O)c2cc(=O)[nH]c(=O)[nH]2)c1	.	.	.	.	.	.
Cc1ccc2oc(=O)c3cnn(CC(=O)N(C)c4ccc(F)cc4)c3c2c1	.	/	.	.	.	/
COc1ccc(C(=O)CSc2nc3ccc([N+](=O)[O-])cc3[nH]2)cc1	16µM	.	?	.	.	.
Cc1ccc(OC(=O)c2sc(Cl)nc2C)cc1C	.	.	.	.	.	.
CCN1CCN(CCCNC(=O)c2cnn(-c3ccccc3)c2C2CCN(C(=O)OC(C)(C)C)CC2)CC1	.	/	.	.	.	/
Cc1ccc(Cn2ccc(NC(=O)c3cc(-c4ccc(Cl)cc4)on3)n2)cc1	.	.	.	.	.	.
O=C(CSc1ccc2c(c1)OCCO2)Nc1ncccc1O	.	.	.	.	.	.
CC(=O)O/N=C1\C(=O)N(Cc2ccc(C)cc2)c2ccccc21	?	?	.	.	.	?
Cc1cc(C)cc(OCC(=O)NCC(c2ccc(Cl)cc2)N2CCCCC2)c1 (configuration not stated)	16µM	/	21µM	.	.	/
CCCc1cc(=O)[nH]c(Nc2cc(C)ccc2OC)n1	.	/	.	.	.	/
C[C@H]1CN([C@@H](C)CO)S(=O)(=O)c2ccc(C#Cc3ccccn3)cc2O[C@@H]1CN(C)C(=O)C1CC1	16µM	.	?	.	.	?
Cc1oc(C(C)(C)C)cc1C(=O)N1CCN(c2ncccc2C(F)(F)F)CC1	23.1µM	.	?	.	.	.
CCOC(=O)C1CCN(c2nc(-c3ccc(Br)cc3)nc3ccccc23)CC1	4.11µM	.	5.8µM	?	?	.
COc1ccc2c(/C=N/NS(=O)(=O)c3ccc(C)cc3)c[nH]c2c1	.	.	.	.	.	.
COc1ccccc1S(=O)(=O)Cc1ccc(C(=O)NCc2ccccc2)o1	.	.	.	.	.	.
O=C(NCC1CCCO1)c1ccc(COc2ccc(Br)cc2)cc1 (configuration not stated)	23µM	.	29µM	.	?	?
O=C1NC(Cc2ccccc2)C(=O)Nc2ccc(Br)cc21 (configuration not stated)	?	.	.	.	.	.
Cc1cc(C)c2cc(C(=O)N3CCN(c4ncccc4C(F)(F)F)CC3)[nH]c2c1	14.6µM	?	?	.	.	?
CCOc1ccc(C(=O)Oc2c(Sc3ccccc3)c(C)nn2C(C)(C)C)cc1OCC	?	/	?	.	.	/
COc1cccc(C(=O)N2c3ccccc3Sc3ccccc32)c1	16.4µM	?	11.6µM	?	?	.
CCN(CC(=O)Nc1ccc2c(c1)OCCO2)C(=O)/C=C/c1ccc([N+](=O)[O-])cc1	.	.	.	.	21µM	.
Cn1c2ccccc2c2cc(C(=O)NNC(=O)CCl)sc21	9.2µM	21µM	3.7µM	?	?	?

Source: PubChem BioAssay (National Center for Advancing Translational Sciences (NCATS))
